Inconclusive results are not listed. The source made the active and inactive calls.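 The calls were made as follows, unless noted: active = normalized viability below 100% at a tested concentration; inactive = the rest.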
Assays:
[1] = viability loss in pontine glioma line – cell-based, SU-DIPG-XVII, MIPE5.0, CellTiter-Glo, qHTS, dose response (AID 1347060; cut-off not given, nearly all actives have AC50 up to about 26 µM;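 as to AC50: cells exposed to compound for 48 hours before viability readout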); settings: CellTiter-Glo ATP luminescence
[2] = viability loss in pontine glioma line – cell-based, SU-DIPG-XIII, MIPE4.0, CellTiter-Glo, qHTS, dose response (AID 1347061; cut-off not given, nearly all actives have AC50 up to about 37 µM;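 also: cells exposed to compound for 48 hours before readout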); settings: CellTiter-Glo ATP luminescence
[3] = viability loss in pontine glioma line – cell-based, JHH-DIPG-1, MIPE4.0, CellTiter-Glo, qHTS, dose response (AID 1347062; cut-off not given, nearly all actives have AC50 up to about 27 µM;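 as to AC50: cells exposed to compound for two days before readout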); settings: JHH-DIPG-1 viability, CellTiter-Glo ATP luminescence
[4] = viability loss in pontine glioma line – cell-based, SU-DIPG-IV, MIPE4.0, CellTiter-Glo, qHTS, dose response (AID 1347063; cut-off not given, nearly all actives have AC50 up to about 30 µM;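 also: compound exposure lasted 48 hours before the viability readout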); settings: CellTiter-Glo ATP luminescence
[5] = viability loss in pontine glioma line – cell-based, SU-DIPG-XIII, MIPE5.0, CellTiter-Glo, qHTS, dose response (AID 1347064; cut-off not given, nearly all actives have AC50 up to about 23 µM;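 also: cells exposed to compound for 48 hours before the viability read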); settings: CellTiter-Glo ATP luminescence
[6] = viability loss in pontine glioma line – cell-based, SU-DIPG-XXV, MIPE5.0, CellTiter-Glo, qHTS, dose response (AID 1347065; cut-off not given, nearly all actives have AC50 up to about 26 µM;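 also: cells exposed to compound for 48 hours before ATP readout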); settings: CellTiter-Glo ATP luminescence
[7] = JHH-DIPG-1 glioma cell viability, MIPE5.0 library, CellTiter-Glo luminescence, qHTS (AID 1347067; cut-off not given, nearly all actives have AC50 up to about 26 µM;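 also: cells exposed to compound for 48 hours before readout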); settings: JHH-DIPG-1 glioma viability, CellTiter-Glo ATP luminescence
[8] = growth inhibition of DIPG cells – cell-based, MIPE5.0 library, qHTS (AID 1347068; cut-off not given, nearly all actives have IC50 up to about 30 µM); settings: SU-DIPG-XXV viability
[9] = viability loss with induced miR-34 in A549 – imaging, A549 dox-inducible miR-34, nuclei and caspase counts, primary screen (AID 1347080;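 active = compounds whose cell count with miR-34 switched on is under 0.7 times the count with it off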); settings: A549 miR-34 inducible, Hoechst nuclei count, 48 h
[10] = MELAS cybrid and Rieske KO viability enhancers – cell-based, MELAS cybrids, Rieske KO mouse fibroblasts, CellTiter-Glo, primary screen (AID 1508586;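 active = mean z-score across replicates of 1.96 or higher in either the MELAS or the Rieske mutant cell line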;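 also: z relative to plate mean and SD of compound and empty wells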); settings: low glucose
[11] = compounds altering HSF1 focus formation in cells – imaging, Selleck Cancer Library (AID 1347162; in the data active = plate-normalised HSF1 focus index below about 0.46); settings: human cells, HSF1 nuclear foci imaging, at 10 µM; SSMD: measured here: HSF1 foci SSMD mean; cell count: measured here: cell number; plate-normalised HSF1 focus index: stronger effect = lower value
[12] = drug combination growth inhibition, ovarian cancer – cell-based, oncology-focused library, rucaparib conditional, profiling panel (AID 1508598); settings: patient-derived ovarian cancer cells, CellTiter-Glo viability, 144 h, stronger effect = lower value
[13] = growth inhibition of DIPG cells – cell-based, MIPE4.0 library, CellTiter-Glo luminescence, qHTS (AID 1347066; cut-off not given, nearly all actives have AC50 up to about 30 µM;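 also: cells exposed to compound for 48 hours before readout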); settings: SU-DIPG-VI viability, CellTiter-Glo ATP luminescence
[14] = growth inhibition, single agent or in combination, cell-based, chromothripsis tumors, cisplatin or BGB combos (AID 1671449; in the data active = inhibition above about 80%;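 also: cells exposed for 96 hours; 0% = vehicle DMSO and 100% = killing by high DMSO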); settings: LFS_MB_P medulloblastoma cells
[15] = growth inhibition, single agent and combos, cell-based, chromothripsis tumors, cisplatin or BGB combos (AID 1671450; in the data active = inhibition above about 80%;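 also: cells exposed to compound for four days; 0% = vehicle DMSO and 100% = cell killing by high DMSO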); settings: HDN33 neuroblastoma cells, stronger effect = higher value
[16] = stronger effect = lower value, cell number ratio, induced over uninduced
[17] = measured here: relative caspase fold change +Dox/-Dox
[18] = measured here: total cells with miR-34 induction, stronger effect = lower value
[19] = measured here: total cells without miR-34 induction
[20] = MELAS cybrid survival, CellTiter-Glo 48 h, stronger effect = higher value
[21] = Rieske KO mouse fibroblast survival, CellTiter-Glo 72 h
[22] = at 0.000305 µM, OCI-C5x cells, with rucaparib 10 µM, 100% = cells with rucaparib alone
[23] = at 0.000305 µM, OCI-C5x cells, without rucaparib
[24] = at 0.000305 µM, OCI-P5x cells, with rucaparib 20 µM, 100% = cells with rucaparib alone
[25] = at 0.000305 µM, OCI-P5x cells, without rucaparib
[26] = at 0.00122 µM, OCI-C5x cells, with rucaparib 10 µM, 100% = cells with rucaparib alone
[27] = at 0.00122 µM, OCI-C5x cells, without rucaparib
[28] = at 0.00122 µM, OCI-P5x cells, with rucaparib 20 µM, 100% = cells with rucaparib alone
[29] = at 0.00122 µM, OCI-P5x cells, without rucaparib
[30] = at 0.00488 µM, OCI-C5x cells, with rucaparib 10 µM, 100% = cells with rucaparib alone
[31] = at 0.00488 µM, OCI-C5x cells, without rucaparib
[32] = at 0.00488 µM, OCI-P5x cells, with rucaparib 20 µM, 100% = cells with rucaparib alone
[33] = at 0.00488 µM, OCI-P5x cells, without rucaparib
[34] = at 0.0195 µM, OCI-C5x cells, with rucaparib 10 µM, 100% = cells with rucaparib alone
[35] = at 0.0195 µM, OCI-C5x cells, without rucaparib
[36] = at 0.0195 µM, OCI-P5x cells, with rucaparib 20 µM, 100% = cells with rucaparib alone
[37] = at 0.0195 µM, OCI-P5x cells, without rucaparib
[38] = at 0.0781 µM, OCI-C5x cells, with rucaparib 10 µM, 100% = cells with rucaparib alone
[39] = at 0.0781 µM, OCI-C5x cells, without rucaparib
[40] = at 0.0781 µM, OCI-P5x cells, with rucaparib 20 µM, 100% = cells with rucaparib alone
[41] = at 0.0781 µM, OCI-P5x cells, without rucaparib
[42] = at 0.313 µM, OCI-C5x cells, with rucaparib 10 µM, 100% = cells with rucaparib alone
[43] = at 0.313 µM, OCI-C5x cells, without rucaparib
[44] = at 0.313 µM, OCI-P5x cells, with rucaparib 20 µM, 100% = cells with rucaparib alone
[45] = at 0.313 µM, OCI-P5x cells, without rucaparib
[46] = at 1.25 µM, OCI-C5x cells, with rucaparib 10 µM, 100% = cells with rucaparib alone
[47] = at 1.25 µM, OCI-C5x cells, without rucaparib
[48] = at 1.25 µM, OCI-P5x cells, with rucaparib 20 µM, 100% = cells with rucaparib alone
[49] = at 1.25 µM, OCI-P5x cells, without rucaparib
[50] = at 5 µM, OCI-C5x cells, with rucaparib 10 µM, 100% = cells with rucaparib alone
[51] = at 5 µM, OCI-C5x cells, without rucaparib
[52] = at 5 µM, OCI-P5x cells, with rucaparib 20 µM, 100% = cells with rucaparib alone
[53] = at 5 µM, OCI-P5x cells, without rucaparib

c1cncc(CN2CCC(n3ncc4c(N5CCOCC5)nc(-c5ccc6[nH]ccc6c5)nc43)CC2)c1
0.489: fold change [9, 17]
2980: cell count [9, 18]
active: AC50 [1] 7.42 µM | AC50 [2] 8.33 µM | AC50 [3] 14.8 µM | AC50 [4] 2.09 µM | AC50 [5] 16.6 µM | AC50 [6] 5.25 µM | AC50 [7] 20.9 µM | z-score [10, 20] 4.98
3130: cell count [9, 19]
-1.65: z-score [10, 21]
inactive: outcome [8] | fold change [9, 16] 0.951

COC(=O)Nc1ccc(-c2nc(N3CCOCC3)c3cnn(C4CCN(C(=O)OC)CC4)c3n2)cc1
0.692: fold change [9, 17]
0.522: z-score [10, 21]
2340: cell count [9, 19]
active: AC50 [1] 1.86 µM | AC50 [2] 0.0662 µM | AC50 [3] 0.187 µM | AC50 [4] 1.32 µM | AC50 [5] 2.63 µM | AC50 [6] 0.417 µM | z-score [10, 20] 4.37 | viability [12, 24] 94.1% | viability [12, 25] 90.5% | viability [12, 29] 93.1% | viability [12, 40] 97% | viability [12, 48] 83.4% | viability [12, 52] 70.5% | viability [12, 53] 99.3%
inactive: fold change [9, 16] 1.03 | plate-normalised HSF1 focus index [11] 1.06 | viability [12, 22] 108% | viability [12, 23] 105% | viability [12, 26] 127% | viability [12, 27] 108% | viability [12, 28] 104% | viability [12, 30] 109% | viability [12, 31] 108% | viability [12, 32] 101% | viability [12, 33] 102% | viability [12, 34] 118% | viability [12, 35] 117% | viability [12, 36] 106% | viability [12, 37] 104% | viability [12, 38] 115% | viability [12, 39] 112% | viability [12, 41] 101% | viability [12, 42] 100% | viability [12, 43] 114% | viability [12, 44] 101% | viability [12, 45] 106% | viability [12, 46] 119% | viability [12, 47] 116% | viability [12, 49] 103% | viability [12, 50] 126% | viability [12, 51] 120%
2420: cell count [9, 18]
1.11: SSMD [11]
6960: cell count [11]

CC1(C)O[C@@H]2C[C@H]3[C@@H]4CCC5=CC(=O)C=C[C@]5(C)[C@H]4[C@@H](O)C[C@]3(C)[C@]2(C(=O)CO)O1
0.349: z-score [10, 21]
inactive: outcome [1] | outcome [2] | outcome [3] | outcome [4] | outcome [6] | outcome [13] | outcome [8] | z-score [10, 20] -0.574

CNC1CCC(N(Cc2cccc(-c3ccncc3)c2)C(=O)c2sc3c(F)ccc(F)c3c2Cl)CC1 (configuration not stated)
active: AC50 [1] 23.5 µM | AC50 [2] 14.8 µM | AC50 [3] 26.4 µM | AC50 [4] 23.5 µM | AC50 [6] 18.6 µM | AC50 [13] 23.5 µM | AC50 [7] 26.3 µM

OC[C@H]1OC(O)C[C@@H](O)[C@@H]1O (some centres not stated)
inactive: outcome [1] | outcome [2] | outcome [3] | outcome [4] | outcome [6] | outcome [13] | outcome [7] | outcome [8]

CCN1CCN(CC(=O)Nc2ccc(-c3cccc4c(=O)cc(N5CCOCC5)oc34)c3sc4ccccc4c23)CC1
active: AC50 [1] 9.1 µM | AC50 [2] 18.7 µM | AC50 [3] 16.6 µM | AC50 [4] 11.8 µM | AC50 [6] 6.45 µM | AC50 [13] 5.9 µM | AC50 [7] 12.9 µM

CN(C)Cc1c(C(=O)NCCOc2ccc(C(=O)NO)cc2)oc2ccccc12
916: cell count [9, 19]
82.8%: inhibition ([15]; measured here: with cisplatin IC20 combination, at 0.5 µM)
99.8%: inhibition ([15]; cisplatin combo, at 5 µM) | inhibition ([15]; single agent, at 5 µM)
-1.7: z-score [10, 21]
-27.6%: inhibition ([14]; measured here: combination with BGB IC20, at 0.005 µM)
1280: cell count [9, 18]
0.722: SSMD [11]
0.9: fold change [9, 17]
46.7%: inhibition ([14]; measured here: combination with cisplatin, at 0.5 µM, stronger effect = higher value)
active: AC50 [1] 4.17 µM | AC50 [2] 4.69 µM | AC50 [3] 0.935 µM | AC50 [4] 3.32 µM | AC50 [6] 0.833 µM | AC50 [13] 2.96 µM | AC50 [7] 0.934 µM | viability [12, 32] 97.2% | viability [12, 36] 81.2% | viability [12, 37] 97.1% | viability [12, 40] 91.6% | viability [12, 44] 69.9% | viability [12, 45] 79.9% | viability [12, 48] 82.3% | viability [12, 49] 77.6% | viability [12, 50] 8.92% | viability [12, 51] 7.82% | viability [12, 52] 5.56% | viability [12, 53] 34%
9.02%: inhibition ([14]; measured here: combination with BGB IC40, at 0.05 µM)
-6.96%: inhibition ([14]; measured here: combination with BGB IC40, at 0.005 µM)
7540: cell count [11]
99.4%: inhibition ([15]; BGB combo, at 5 µM)
110%: inhibition ([14]; measured here: combination with cisplatin, at 5 µM, stronger effect = higher value)
inactive: fold change [9, 16] 1.4 | plate-normalised HSF1 focus index [11] 1.05 | z-score [10, 20] 0.162 | viability [12, 22] 130% | viability [12, 23] 128% | viability [12, 24] 105% | viability [12, 25] 104% | viability [12, 26] 129% | viability [12, 27] 123% | viability [12, 28] 103% | viability [12, 29] 104% | viability [12, 30] 144% | viability [12, 31] 128% | viability [12, 33] 101% | viability [12, 34] 118% | viability [12, 35] 131% | viability [12, 38] 121% | viability [12, 39] 138% | viability [12, 41] 104% | viability [12, 42] 123% | viability [12, 43] 132% | viability [12, 46] 135% | viability [12, 47] 150% | inhibition ([14]; at 0.5 µM, stronger effect = higher value) 21.6% | inhibition ([15]; at 0.5 µM) 78.8%
69%: inhibition ([15]; measured here: with BGB IC20 combination, at 0.5 µM)

From PubChem BioAssay
